This is a sample that favours compounds with a hit; in the whole collection about 1.2% have one here.
RGS4-Gao reg – human RGS4-Galphao interaction regulation. binding response (% of control), % at 10 µM. actives 0.33% (n = 220,000). Multiplexed bead flow cytometry, RGS4-Galphao binding; actives lie on both sides; in the data active = binding response below about 49% or above about 150%; inactive = in between;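 note: fluorescent Galphao activated with aluminum fluoride binding bead-coupled RGS4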
Target sequence (P09471 whole entry, looked up): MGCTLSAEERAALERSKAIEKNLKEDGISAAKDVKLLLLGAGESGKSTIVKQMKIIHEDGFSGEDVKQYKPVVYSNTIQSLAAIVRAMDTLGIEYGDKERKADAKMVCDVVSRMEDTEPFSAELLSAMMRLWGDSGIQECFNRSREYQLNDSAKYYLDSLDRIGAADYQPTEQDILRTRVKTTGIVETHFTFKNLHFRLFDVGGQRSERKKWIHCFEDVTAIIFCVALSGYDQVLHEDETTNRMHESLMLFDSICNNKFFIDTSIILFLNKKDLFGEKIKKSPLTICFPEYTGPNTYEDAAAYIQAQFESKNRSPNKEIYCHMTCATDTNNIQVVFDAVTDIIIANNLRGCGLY
GSH fluor – compound fluoresces at 488/530 nm on GSH beads; GSH beads flow cytometry, compound fluorescence 488/530 nm; hits give high values; fluorescence (KMESF) at 10 µM; actives 0.25% (n = 190,000); AID 1776; in the data active = fluorescence above about 89;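 note: glutathione beads carrying GST-tagged Bcl family fusion proteins plus one bare bead set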
Avidin fluor – avidin bead compound fluorescence profile; actives 0.38% (n = 220,000); AID 1775; fluorescence (KMESF) at 10 µM; Avidin beads, compound fluorescence 488/530 nm, flow cytometry; hits give high values; in the data active = fluorescence above about 47
RGS7-Gao – regulators of human RGS7-Galphao interaction; actives 0.35% (n = 220,000); P09471; binding response (% of control), % at 10 µM; Multiplexed bead flow cytometry, RGS7-Galphao binding; actives lie on both sides; AID 1439; in the data active = binding response below about 49% or above about 150%; inconclusive = no clear call, values can overlap the other calls; inactive = in between;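 note: fluorescent Galphao held in activated GDP-AlF4 state binding bead-coupled RGS7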
RGS8-Gao – regulators of human RGS8-Galphao interaction. actives 0.34% (n = 220,000). response (percent of control binding), % at 10 µM. AID 1423. multiplexed bead flow cytometry, RGS8-Galphao binding; actives lie on both sides. P09471; in the data active = response below about 60% or above about 140%; inactive = in between;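 note: Galphao activated as the GDP aluminium fluoride complex binding bead-coupled RGS8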
RGS16-Gao HTS – modulates binding between human RGS16 and Galphao. AID 1441. actives 0.38% (n = 220,000). bead-based flow cytometry RGS16-Galphao binding, fluorescence; actives lie on both sides. O15492+P09471. binding response (% of control), % at 10 µM;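 note: Galphao activated by GDP with aluminum fluoride before binding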
Target sequence (O15492 whole entry, looked up): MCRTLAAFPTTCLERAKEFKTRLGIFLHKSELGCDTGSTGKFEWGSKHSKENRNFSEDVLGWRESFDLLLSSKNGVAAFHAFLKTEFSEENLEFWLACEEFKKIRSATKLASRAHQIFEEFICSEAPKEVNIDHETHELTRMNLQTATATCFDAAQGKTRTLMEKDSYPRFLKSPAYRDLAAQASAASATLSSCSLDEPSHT
Target sequence (P09471 whole entry, looked up): as the sequence (P09471 whole entry, looked up) above
RGS-Gao – RGS4-Galphao interaction regulator (human). shares compounds with RGS16-Gao HTS. multiplexed bead flow cytometry, RGS–Galpha-o binding. RGS4–Galpha-o binding response, % at 10 µM. actives 99% (n = 1,600);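 note: fluorescently labeled Galpha-o bound to GDP with aluminium fluoride binding biotinylated RGS beads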
Avidin counter – interferes with biotinylated probe binding to avidin beads | shares compounds with RGS16-Gao HTS | streptavidin beads, fluorescein-biotin binding, flow cytometry | inhibition, % at 10 µM | 1,700 tested, under 10 active | AID 1783;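 active = inhibition above 50%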;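 note: median green fluorescence of gated singlet beads compared with DMSO control wells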
RGS8-Gao single – RGS8-Galphao interaction regulation, single point confirmation; binding response (% of control), % at 10 µM; actives 3% (n = 1,700); AID 1836; shares compounds with RGS16-Gao HTS; bead-based flow cytometry RGS8-Galphao binding, fluorescence; actives lie on both sides; in the data active = binding response below about 72% or above about 130%; inactive = in between;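 note: Galphao activated as GDP AlF4 complex before binding bead RGS8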
RGS7-Gao confirm – RGS7-Galphao interaction regulation, single point confirmation. shares compounds with RGS16-Gao HTS. bead-based flow cytometry RGS7-Galphao binding; actives lie on both sides. response (percent of control binding), % at 10 µM. actives 7.8% (n = 1,700). AID 1837; in the data active = response below about 75% or above about 130%; inactive = in between;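 note: fluorescent Galphao activated with GDP and aluminum fluoride binding bead-coupled RGS7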
RGS16-Gao single – confirmation of regulators of human RGS16-Galphao interaction; shares compounds with RGS16-Gao HTS; bead-based flow cytometry, RGS16-Galphao binding; actives lie on both sides; response (% of control binding), % at 10 µM; actives 4% (n = 1,700); AID 1838; in the data active = response below about 74% or above about 130%; inactive = in between;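 note: Galphao activated as the GDP aluminium fluoride complex binding bead-coupled RGS16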
RGS4-Gao single – RGS4-Galphao interaction regulation, single point confirmation | RGS4-Galphao binding, multiplexed bead flow cytometry; actives lie on both sides | binding response (% of control), % at 10 µM | AID 1840 | actives 4% (n = 1,700) | shares compounds with RGS16-Gao HTS; in the data active = binding response below about 74% or above about 130%; inactive = in between
RGS19-Gao single – RGS19-Galphao interaction regulation, single point confirmation. response (percent of control binding), % at 10 µM. actives 5% (n = 1,700). bead-based flow cytometry RGS19-Galphao binding; actives lie on both sides. shares compounds with RGS16-Gao HTS; in the data active = response below about 50% or above about 160%; inactive = in between
Large screens that a line does not name were inactive (follow-up assays come after a bar, where shown); [ ] = dose if it differs, or a comment. Unless noted, the rule behind the calls is not given here.

COc1ccc(-c2cnn(-c3ccccc3)c2N)cc1OC	none
O=C(NCc1ccc2c(c1)OCO2)c1cccc([N+](=O)[O-])c1	none (no result: RGS4-Gao reg, Avidin fluor, RGS7-Gao, RGS8-Gao, RGS16-Gao HTS) | Avidin counter inactive | RGS8-Gao single inactive | RGS7-Gao confirm inactive | RGS16-Gao single inactive | RGS4-Gao single inactive | RGS19-Gao single inactive
COc1ccc(-c2noc(Cc3ccc(Cl)cc3)n2)cc1OC	Avidin fluor 67, RGS7-Gao 166.5[activator] | RGS-Gao 109.2 | Avidin counter inactive | RGS8-Gao single inactive | RGS7-Gao confirm inactive | RGS16-Gao single inactive | RGS4-Gao single inactive | RGS19-Gao single inactive
O=S(=O)(N/N=C/c1ccccc1F)c1ccccc1	RGS4-Gao reg 22.3, RGS7-Gao inconclusive, RGS8-Gao 14.0, RGS16-Gao HTS 11.2 | Avidin counter inactive | RGS8-Gao single inactive | RGS7-Gao confirm inactive | RGS16-Gao single inactive | RGS4-Gao single inactive | RGS19-Gao single inactive
Cc1ccccc1-n1c(C)nnc1SCc1cc(=O)oc2ccc3ccccc3c12	none
O=C(O)c1cc(C(F)(F)F)nc2c(C(F)(F)F)cccc12	RGS7-Gao 174[activator] | RGS-Gao 143
CCOC(=O)C1CCN(S(=O)(=O)Cc2ccccc2)CC1	none
COc1ccc(/C=C(/CC(=O)NCc2ccc(Cl)cc2)c2nc3ccccc3s2)cc1	none
COCCN(C(=S)Nc1cccc(C)c1)C(C)c1cccnc1 (configuration not stated)	none
Cc1ccc(CC(=O)O/N=C(\N)Cc2ccc([N+](=O)[O-])cc2)cc1	RGS16-Gao HTS 17 | RGS-Gao 92
O=C(CCc1ccccc1)c1nnc(-c2ccccc2)o1	none
Cn1cc(CN2CCCC(C(=O)c3nccn3C)C2)c(-c2cccc(Cl)c2)n1 (configuration not stated)	none
CC1CN(C(=O)N2CCCCC2)CCN1C(=O)N1CCCCC1 (configuration not stated)	none
CCC(=O)Nc1sc2c(c1C(N)=O)CCC2	RGS4-Gao reg 15.7, RGS7-Gao 7.2, RGS8-Gao 11.6, RGS16-Gao HTS -7.4 | Avidin counter inactive | RGS8-Gao single inactive | RGS7-Gao confirm inactive | RGS16-Gao single inactive | RGS4-Gao single inactive | RGS19-Gao single inactive
O/N=C/c1cccnc1Sc1ccccc1	RGS4-Gao reg 152.4[activator], RGS7-Gao 157.3[activator], RGS8-Gao 162.5[activator], RGS16-Gao HTS 179.9[activator] | Avidin counter inactive | RGS8-Gao single inactive | RGS7-Gao confirm inactive | RGS16-Gao single inactive | RGS4-Gao single inactive | RGS19-Gao single inactive
O=S(=O)(Nc1ccc(Cl)cc1)c1ccc2c(c1)CCO2	Avidin fluor 62, RGS7-Gao inconclusive (no result: GSH fluor)
CC(C)CC[n+]1ccn(-c2nc3ccccc3nc2[N-]S(=O)(=O)c2ccc(Cl)cc2)c1	RGS7-Gao inconclusive (no result: GSH fluor)
Cc1nnc(SCc2ccccn2)n(N)c1=O	none
O=C(CSc1nc2ccccc2[nH]1)Nc1ccc(F)c(F)c1	none (no result: RGS4-Gao reg, Avidin fluor, RGS7-Gao, RGS8-Gao, RGS16-Gao HTS) | Avidin counter inactive | RGS8-Gao single inactive | RGS7-Gao confirm inactive | RGS16-Gao single inactive | RGS4-Gao single inactive | RGS19-Gao single inactive
COC(=O)C(NC(C)=O)(Nc1nc2ccc(S(C)(=O)=O)cc2s1)C(F)(F)F (configuration not stated)	RGS16-Gao HTS -18 | RGS-Gao 97
CC(C)Cn1c(-c2nn(C)cc2Cl)n[nH]c1=S	RGS4-Gao reg 49, RGS7-Gao 45, RGS8-Gao 59 | Avidin counter inactive | RGS8-Gao single inactive | RGS7-Gao confirm inactive | RGS16-Gao single inactive | RGS4-Gao single inactive | RGS19-Gao single inactive
COc1ccccc1NS(=O)(=O)c1cc(NC(=O)c2cnccn2)ccc1N1CCOCC1	RGS7-Gao inconclusive (no result: GSH fluor)
CSCCC(NC(=O)c1cccc([N+](=O)[O-])c1)C(=O)O (configuration not stated)	RGS16-Gao HTS 187.5[activator] | RGS-Gao 105.8 | Avidin counter inactive | RGS8-Gao single inactive | RGS7-Gao confirm inactive | RGS16-Gao single inactive | RGS4-Gao single inactive | RGS19-Gao single inactive
Cc1cc(=O)oc2cc(OC(C)C(=O)N3CCOCC3)ccc12 (configuration not stated)	none
CCO[C@H]1OC(C(=O)NCc2ccccc2)=C[C@@H](C2CC2)[C@@H]1CCCO	none
O=C(CNC(=O)/C(=C\c1ccc(F)cc1)NC(=O)c1ccccc1)OCc1ccccc1	Avidin fluor 199, RGS7-Gao 172[activator] | RGS-Gao 125
COc1c(Cl)cc(Cl)cc1/C=C/C(=O)c1ccc(NC(=O)c2cccs2)cc1	RGS4-Gao reg 25, RGS7-Gao 16, RGS8-Gao 22, RGS16-Gao HTS 9.2 | Avidin counter inactive | RGS8-Gao single inactive | RGS7-Gao confirm inactive | RGS16-Gao single inactive | RGS4-Gao single inactive | RGS19-Gao single inactive
COc1ccc(NC(=S)NC2CCCCCC2)c(OC)c1	RGS16-Gao HTS 22 | RGS-Gao 103 | Avidin counter inactive | RGS8-Gao single inactive | RGS7-Gao confirm inactive | RGS16-Gao single inactive | RGS4-Gao single inactive | RGS19-Gao single inactive

Screening data from PubChem BioAssay.
